Assay results published in PubChem BioAssay (EPA / NIEHS).
Where “and” joins values, the source holds several entries; their conditions need not be identical. Identical values can stand only once. Calls of active or inactive are those of the source. The calls were made as follows: active = hit-call score of the fitted dose curve at least 0.9, where 1 is the maximum; inactive = score below 0.9.

Key:
[1] = BSK_hDFCGF_SRB: Viability Assessment in the BioMAP Diversity Plus: hDFCGF Assay (AID 2283061); conditions: primary human foreskin fibroblasts;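 also: cells exposed to compound for 24 h before the read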
How it was run: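 Viability was read as total protein: after 10% TCA fixation, wells were stained with 0.1% sulforhodamine B and read at 560 nm. Primary human foreskin fibroblasts were dosed for 24 h, with bidirectional fitting versus DMSO.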

[2] = read-out: TIMP metallopeptidase inhibitor 1 (TIMP1), TIMP1 (gene 7076); assay: BSK_hDFCGF_TIMP1: BioMAP Diversity Plus: hDFCGF Assay for TIMP metallopeptidase inhibitor 1 (TIMP1) Biomarker Activity (AID 2283062); conditions: primary human foreskin fibroblasts; actives raise or lower the signal
How it was run: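 TIMP-1 measured by ELISA 24 h after chemical dosing of primary human skin fibroblasts, with gain or loss fitted relative to DMSO. Parallel SRB staining (560 nm) monitored overt cytotoxicity.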

[3] = read-out: Monokine induced gamma interferon (MIG), CXCL9 (gene 4283); assay: BSK_hDFCGF_MIG: BioMAP Diversity Plus: hDFCGF Assay for Monokine induced gamma interferon (MIG) Biomarker Activity (AID 2283063); conditions: primary human foreskin fibroblasts; actives raise or lower the signal
How it was run: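 Human primary foreskin fibroblasts in the hDFCGF system, exposed to test chemical for 24 h; MIG measured by ELISA. Bidirectional curve fitting against DMSO negative control as activity baseline.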

[4] = read-out: Matrix Metallopeptidase 1 (MMP1), MMP1 (gene 4312); assay: BSK_hDFCGF_MMP1: BioMAP Diversity Plus: hDFCGF Assay for Matrix Metallopeptidase 1 (MMP1) Biomarker Activity (AID 2283064); conditions: primary human foreskin fibroblasts; actives raise or lower the signal
How it was run: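 Primary human foreskin fibroblasts exposed to chemicals for 24 h; MMP1 measured by ELISA. Cytotoxicity tracked by SRB staining in parallel cultures; bidirectional fit relative to DMSO.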

[5] = read-out: Vascular cell adhesion molecule 1 (VCAM1), VCAM1 (gene 7412); assay: BSK_hDFCGF_VCAM1: BioMAP Diversity Plus: hDFCGF Assay for Vascular cell adhesion molecule 1 (VCAM1) Biomarker Activity (AID 2283065); conditions: primary human foreskin fibroblasts; actives raise or lower the signal;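 as to AC50: VCAM-1 protein level quantified by ELISA after 24 h chemical exposure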
How it was run: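 ELISA readout of VCAM-1 on human dermal fibroblast primary cultures, 24 h after chemical exposure. Gain or loss of signal fitted in both directions against DMSO baseline.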

[6] = read-out: Plasminogen activator inhibitor-1 (PAI1), SERPINE1 (gene 5054); assay: BSK_hDFCGF_PAI1: BioMAP Diversity Plus: hDFCGF Assay for Plasminogen activator inhibitor-1 (PAI1) Biomarker Activity (AID 2283066); conditions: primary human foreskin fibroblasts; actives raise or lower the signal
How it was run: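 Human foreskin fibroblasts in the hDFCGF system were dosed with compound for 24 h; PAI-1 was quantified by ELISA. Bidirectional curve fitting used DMSO as negative control and baseline.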

[7] = read-out: Interferon-gamma inducible Protein 10 (IP10), CXCL10 (gene 3627); assay: BSK_KF3CT_IP10: BioMAP Diversity Plus: KF3CT Assay for Interferon-gamma inducible Protein 10 (IP10) Biomarker Activity (AID 2283068); conditions: primary human keratinocytes with fibroblasts; actives raise or lower the signal
How it was run: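 In a primary skin co-culture of keratinocytes and fibroblasts, IP-10 is quantified by ELISA at 24 h after dosing. SRB staining of parallel wells monitors overt toxicity. Curves are fitted both directions against DMSO.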

[8] = BSK_KF3CT_SRB: Viability Assessment in the BioMAP Diversity Plus: KF3CT Assay (AID 2283069); conditions: primary human keratinocytes with fibroblasts;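 also: total protein by sulforhodamine B staining as a cytotoxicity measure; read 24 h after compound addition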
How it was run: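 Human keratinocyte and foreskin fibroblast co-culture exposed to chemical for 24 h. Total protein measured in parallel cultures by 0.1% sulforhodamine B staining after 10% TCA fixation, read at 560 nm; bidirectional fit relative to DMSO.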

[9] = read-out: Interleukin-1 alpha (IL1a), IL1A (gene 3552); assay: BSK_KF3CT_IL1a: BioMAP Diversity Plus: KF3CT Assay for Interleukin-1 alpha (IL1a) Biomarker Activity (AID 2283070); conditions: primary human keratinocytes with fibroblasts; actives raise or lower the signal
How it was run: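 Primary human keratinocyte plus foreskin fibroblast co-culture, dosed and measured at 24 h in 96-well plates. IL-1a level quantified by ELISA; bidirectional fit relative to DMSO.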

[10] = read-out: Intercellular Adhesion Molecule 1 (ICAM1), ICAM1 (gene 3383); assay: BSK_KF3CT_ICAM1: BioMAP Diversity Plus: KF3CT Assay for Intercellular Adhesion Molecule 1 (ICAM1) Biomarker Activity (AID 2283067); conditions: primary human keratinocytes with fibroblasts; actives raise or lower the signal
How it was run: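 Cell-surface ICAM-1 was measured by ELISA 24 h after dosing primary human skin keratinocytes co-cultured with fibroblasts. Parallel SRB staining tracked overt cytotoxicity. Gain or loss of signal was fitted relative to DMSO.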

Measured: AC50

Cc1ccccc1O
not listed: [10]
inactive: all other assays above

Cc1cc(-c2ccc(N)c(C)c2)ccc1N
not listed: [8] | [10]
inactive: all other assays above

O=NN(c1ccccc1)c1ccccc1
not listed: [4] | [8] | [10]
inactive: all other assays above

O=C(NC(=O)c1cc(F)c(F)cc1Cl)Nc1cc(F)ccc1N1CCC(C(=O)O)CC1
not listed: [4]
inactive: all other assays above

CN(C)CCO
not listed: [4] | [8] | [10]
inactive: all other assays above

CC#Cc1cc(C)nc(Nc2ccccc2)n1
not listed: [4] | [8] | [10]
inactive: all other assays above

O=C(O)C(F)(F)C(F)(F)C(F)(F)C(F)(F)C(F)(F)C(F)(F)C(F)(F)C(F)(F)C(F)(F)F
active: [1] 28.5 µM and 48.8 µM and 49 µM | [2] 35 µM and 22.2 µM and 39.3 µM | [3] 33 µM and 36.5 µM and 37.9 µM | [5] 31.2 µM and 17.9 µM and 19.4 µM | [6] 33.1 µM and 38.3 µM and 47 µM | [7] 17.3 µM and 46.9 µM and 40.5 µM | [9] 33.5 µM and 47.2 µM and 46.8 µM

N#Cc1ccc(N(CC(N)=O)CC(F)(F)F)cc1C(F)(F)F
not listed: [4]
inactive: all other assays above

CCC(C)(CC)c1cc(NC(=O)c2c(OC)cccc2OC)on1
not listed: [4] | [8] | [10]
inactive: all other assays above

O=C(O)C(F)(F)C(F)(F)C(F)(F)C(F)(F)C(F)(F)F
not listed: [4] | [8] | [10]
inactive: all other assays above

CCOP(=S)(OCC)SCSC(C)(C)C
not listed: [4] | [8] | [10]
inactive: all other assays above

CCCCCCOC(=O)c1ccccc1C(=O)OCCCCCC
not listed: [4] | [8]
inactive: all other assays above

COc1ccc(O)c(C(C)(C)C)c1
not listed: [4]
inactive: all other assays above

ClC1=C(Cl)[C@]2(Cl)[C@@H]3[C@@H]4C[C@@H]([C@H]5O[C@@H]45)[C@@H]3[C@@]1(Cl)C2(Cl)Cl
not listed: [4]
inactive: all other assays above

C=CC(=O)NCNC(=O)C=C
not listed: [4] | [8]
inactive: all other assays above

CCOCCOC(C)=O
not listed: [4] | [8] | [10]
inactive: all other assays above

C1CC2OC2CC1C1CO1 (configuration not stated)
not listed: [4] | [8] | [10]
inactive: all other assays above
